Measurements taken from PubChem BioAssay AID492953 (The Scripps Research Institute Molecular Screening Center, 2010).
Out of some 340,000 compounds screened, about 4,200 (1.2%) were called active. This is one part of a sample in which actives are shown more often than they occur. Unmarked numbers belong to inactive results.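 How the source made its calls: active means inhibition above the mean of all tested compounds plus 3 SD (cut at about 24% in these data); inactive means the rest.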

Molecular target: Platelet-activating factor acetylhydrolase IB subunit alpha2 (Homo sapiens) (UniProt P68402)
Sequence (P68402 whole entry, looked up): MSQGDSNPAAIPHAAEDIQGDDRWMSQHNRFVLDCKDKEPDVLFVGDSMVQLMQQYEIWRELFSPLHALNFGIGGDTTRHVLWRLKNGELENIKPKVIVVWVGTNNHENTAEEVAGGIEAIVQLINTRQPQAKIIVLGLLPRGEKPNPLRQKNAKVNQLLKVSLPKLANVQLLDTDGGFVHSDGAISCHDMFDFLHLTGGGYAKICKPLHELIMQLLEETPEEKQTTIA
Experiment: inhibition of PAF acetylhydrolase 1b subunit 2 – biochemical, fluorescence polarization, human, primary screen (AID 492953);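 further: 0% = enzyme with DMSO and 100% = wells lacking PAFAH1B2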
Settings: recombinant PAFAH1B2, FP-rhodamine activity probe, at 3.39 µM, hits give high values

Compound | inhibition
COc1ccc(-c2cc(C(=O)NC(Cc3c[nH]c4ccccc34)C(=O)O)c(C)o2)cc1OC (stereo unspecified) | 9.21%
COC(=O)C1=C(N)Oc2c(oc(CO)cc2=O)C1c1c(F)cccc1Cl (stereo unspecified) | 0.05%
Cc1cc(=O)[nH]c(SCc2cccc(F)c2)n1 | 3.14%
CCOC(=O)N1CCN(c2c(NCCCN3CCCC(C)C3)c(=O)c2=O)CC1 (stereo unspecified) | -3.22%
Cc1cc(=O)[nH]c(SCc2cc(Cl)ccc2OC(F)F)n1 | 26.4% (active)
O=C(NCc1ccc2c(c1)OCO2)c1c(O)nc2sccn2c1=O | 5.79%
O=C(O)/C=C/C(=O)NNc1ccc([N+](=O)[O-])cc1 | 4.93%
O=C(Cc1cccs1)N(CC1CCCO1)C1(C(=O)NC2CCCCC2)CCCCC1 (stereo unspecified) | 2.99%
CC(C)Cn1c(N2CCN(C(=O)/C=C/c3ccccc3)CC2)nc2ccccc21 | 28.8% (active)
COc1ccc(-c2cn(-c3ccc(C)cc3)c(=O)n2CC(=O)Nc2ccc(OC)c(OC)c2)cc1 | 2.69%
CCOc1cc(/C=N/NC(=O)c2cccc(S(=O)(=O)N3CCOCC3)c2)ccc1OCC(=O)N(C)C | 2.5%
O=C(Cc1ccc(S(=O)(=O)N2CCOCC2)s1)Nc1ccc(Br)c(C(F)(F)F)c1 | -4.41%
C=CCOc1ccc(/C=N/n2cncn2)cc1OC | 6.27%
CC(Oc1ccc2c(-c3ccccc3)cc(=O)oc2c1)C(=O)NC(Cc1c[nH]c2ccccc12)C(=O)O (stereo unspecified) | 69.3% (active)
Nc1ccc2nc3c(=O)[nH]c(=S)[nH]c3nc2c1 | 33.8% (active)
CCOC(=O)c1cccc(NC(=O)CCn2nnc3ccccc32)c1 | 1.37%
O=C(NCCc1ccccn1)c1nc(Cn2cc([N+](=O)[O-])cn2)no1 | -4.12%
CC(=O)N1CCN(S(=O)(=O)c2cccc(C(=O)NC3CCC(C)CC3)c2)CC1 (stereo unspecified) | 5.89%
Cc1ccc(-c2nc(CSCC(=O)NC3CCN(Cc4ccccc4)CC3)c(C)o2)cc1 | 3.88%
C=CC(=O)Nc1ccc(Nc2ccnc(Nc3ccc(N4CCN(C)CC4)cc3)n2)cc1 | 1.32%
COc1cc(CC(=O)Nc2nc(-c3ccc(F)c(F)c3)cs2)cc(OC)c1OC | 1.73%

Compound | inhibition
COc1cc2c(cc1OC)C(Cc1cc(OC)c(OC)cc1[N+](=O)[O-])=NCC2 | 0.33%
COc1ccc(CCNS(=O)(=O)c2cn(C)nc2C)cc1 | 2.66%
N/C(=N\OC(=O)CCc1ccccc1)c1cccnc1 | 1.52%
O=C(CNC1CCCCC1)NCC1(c2ccccc2)CCCC1 | 26.9% (active)
CC(C)(C)c1ccc(C(=O)N2CCN(CCNC(=O)C(=O)Nc3ccc(F)cc3)CC2)cc1 | 0.31%
Clc1ccc2c(c1)C1=C(C(c3ccncc3)O2)C(c2ccc(Br)cc2)n2ncnc2N1 (stereo unspecified) | 2.64%
Cc1c(C(=O)NC2CCCCC2)oc2ccccc12 | 1.03%
O=C(NCc1cccc(C(F)(F)F)c1)c1cccc(S(=O)(=O)N2CCN(Cc3ccccc3)CC2)c1 | -9.49%
CCC(C(=O)OCC(=O)Nc1ccccc1-c1ccccc1)c1ccccc1 (stereo unspecified) | 7.25%
CC1CCCCC1NC(=O)COc1ccc(C#N)cc1 (stereo unspecified) | 2.44%
O=C(NC1CCN(S(=O)(=O)c2ccc(F)cc2)CC1)c1ccccc1 | 2.57%
COc1ccc(C(CNC(=O)c2cc(S(=O)(=O)Nc3cccc(C)c3)ccc2C)N2CCCC2)cc1 (stereo unspecified) | 4.75%
CC1CC(C)CN(S(=O)(=O)c2cccc(C(=O)N3C(=O)c4cccc(N)c4C3=O)c2)C1 (stereo unspecified) | 39.9% (active)
O=C(O)c1cc(S(=O)(=O)N(Cc2ccccc2)c2ccccc2)ccc1Cl | 18.7%
Cc1ccc(OCCNC(=O)CCNS(=O)(=O)c2ccc(Br)cc2)cc1 | 24.2% (active)
CCn1c(SCC(=O)NC2CC2)nnc1-c1ccccn1 | 8.43%
CC1CC(=S)Nc2ccccc2N1Cc1ccccc1 (stereo unspecified) | 7.13%
Clc1ccc(CSc2nnc([C@@H]3CCCN3)o2)cc1 | 24.3% (active)
O=C(NC1CCC(O)CC1)c1ccc(S(=O)(=O)NCc2ccco2)cc1 (stereo unspecified) | 4.89%
COc1ccc(/C=N/N(C)C2=NS(=O)(=O)c3ccccc32)cc1OC | 12%
CCn1c(SCC(=O)Nc2cccc(F)c2)nnc1-c1cc2cc(Br)ccc2o1 | -4.23%

Compound | inhibition
O=c1[nH]c2ccccc2s1 | 4.32%
COC(=O)c1cc(S(=O)(=O)N2CCC(C(N)=O)CC2)oc1C | -0.09%
CCOC(=O)c1ccccc1N1C(=O)C2Sc3[nH]c(=O)sc3C(/C=C/c3ccccc3)C2C1=O (stereo unspecified) | 1.84%
CCCCN(CC)CCCNC(=O)c1ccc(CSc2nc3ccncc3[nH]2)cc1 | -2.43%
Cc1cccc(NS(=O)(=O)c2ccc(C)c(C(=O)NCC(c3ccccc3)N(C)C)c2)c1 (stereo unspecified) | 6.63%
CC1(C)Cc2ccccc2/C(=C/C(=O)c2ccccc2)N1 | -0.07%
N#Cc1c(-c2ccccc2)nc(SCc2cccc(C(F)(F)F)c2)[nH]c1=O | 14.2%
C=CC[C@@H](CC(=O)N[C@H](CO)Cc1ccccc1)C(=O)N[C@@H](COC(=O)[C@@H](CC=C)Cc1ccc(F)cc1)Cc1c[nH]c2ccccc12 | -1.64%
Nc1ccc2c(c1)C(=Cc1cccnc1)c1ccccc1-2 | 6.17%
Cc1ccc(-c2cc(=O)[nH]c(NCc3ccccc3)n2)cc1 | 24.5% (active)
Cc1ccc(CN(C)Cc2cc(=O)oc3cc(C)c(Cl)cc23)cc1 | 28.5% (active)
Nc1cccnc1Sc1ccccc1 | 4.02%
O=S(=O)(Nc1ncnc2sccc12)c1cccc(F)c1 | -0.25%
Cc1cc(Br)ccc1SCC(=O)OCC(=O)NCc1ccc2c(c1)OCO2 | 25.2% (active)
O=C(NNC(=O)c1ccc2ccccc2c1)c1ccc(Cl)cc1 | 3.28%
O=C(NC1=CC(=O)c2ccccc2C1=O)c1ccccc1 | 17%
CC(NC(=O)C1CCCN(S(=O)(=O)c2ccc(-n3cnnn3)cc2)C1)c1ccc(F)cc1 (stereo unspecified) | 26.6% (active)
Cc1ccc(S(=O)(=O)/N=C(/NC(=S)Nc2c(C)n(C)n(-c3ccccc3)c2=O)c2ccccc2)cc1 | 9.33%
Cc1cccc(OCCNC(=S)NC(=O)c2cccnc2)c1 | -2.68%
